Screening results: PubChem, The Scripps Research Institute Molecular Screening Center
This is a sample that favours compounds with a hit; in the whole collection about 1.8% have one here.
LYPLA2 inh = LYPLA2 inhibitors, primary screen, counter-screen for PME1 inhibitor project, biochemical, fluorescence polarization, FP-Rh probe ABPP; recombinant LYPLA2; 0.38% of 320,000 active; Acyl-protein thioesterase 2 (Homo sapiens), O95372; inhibition, % at 5.9 µM;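 active = inhibition above the screen-wide mean plus 3 SD, limit set per campaign, cut at about 26% in these data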;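 note: 0% = LYPLA2 with DMSO and 100% = wells lacking LYPLA2 enzyme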
PME-1 inh = PME-1 inhibitors via competitive probe labeling, primary screen, biochemical, fluorescence polarization, FP-Rh probe, HTS | 0.53% of 320,000 active | inhibition, % at 5.9 µM | AID 2130, 2009 | recombinant PME-1 | Protein phosphatase methylesterase 1 (Homo sapiens), Q9Y570;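 active = inhibition above the campaign mean of all compounds plus 3 SD, cut at about 26% in these data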;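 note: competitive labeling of PME-1 active site by serine hydrolase directed probe; 0% = PME-1 with DMSO and 100% = wells lacking PME-1 enzyme; inhibitors block probe labeling so polarization falls and inhibition rises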
GSTO1 counter = inhibitors of recombinant GSTO1, primary screen, counter-screen for RBBP9 inhibitor project, biochemical, fluorescence polarization; activity-based probe fluorescence polarization; inhibition, % at 5.96 µM; 1.1% of 300,000 active; AID 1974, 2009;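 active = inhibition above the campaign mean inhibition plus 3 SD, cut at about 35% in these data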;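 note: 0% = GSTO1-1 with DMSO and 100% = wells lacking GSTO1-1 enzyme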
Target sequence (P78417 whole entry, looked up): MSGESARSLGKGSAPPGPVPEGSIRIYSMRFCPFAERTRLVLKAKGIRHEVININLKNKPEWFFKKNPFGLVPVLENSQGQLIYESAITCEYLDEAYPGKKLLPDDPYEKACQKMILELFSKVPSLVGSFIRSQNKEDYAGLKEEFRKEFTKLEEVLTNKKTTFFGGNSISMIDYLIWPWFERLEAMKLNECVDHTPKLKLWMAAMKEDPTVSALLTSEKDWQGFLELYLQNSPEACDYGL
PAD4 FP inh = human PAD4 inhibitors, primary screen, biochemical, fluorescence polarization, 1536-well format | Protein-arginine deiminase type-4 (Homo sapiens), Q9UM07 | recombinant PAD4, RCA probe fluorescence polarization | inhibition, % at 6.36 µM | 0.41% of 330,000 active;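 active = percent inhibition above a cutoff equal to the mean of all tested compounds plus 3 SD, cut at about 15% in these data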;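 note: 0% = PAD4 with RCA probe and DMSO and 100% = probe without PAD4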
LYPLA1 counter = LYPLA1 inhibitors, primary screen, counter-screen for PME1 inhibitor project, biochemical, fluorescence polarization, FP-Rh probe ABPP. Acyl-protein thioesterase 1 (Homo sapiens), O75608. recombinant LYPLA1. inhibition, % at 5.9 µM. 0.16% of 320,000 active. AID 2174, 2009;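 active = inhibition above the mean of all tested compounds plus 3 SD, set per campaign, cut at about 14% in these data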;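 note: inhibitors block serine hydrolase probe labeling of LYPLA1 so polarization falls; 0% = enzyme with DMSO and 100% = wells lacking LYPLA1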
Target sequence (O75608 whole entry, looked up): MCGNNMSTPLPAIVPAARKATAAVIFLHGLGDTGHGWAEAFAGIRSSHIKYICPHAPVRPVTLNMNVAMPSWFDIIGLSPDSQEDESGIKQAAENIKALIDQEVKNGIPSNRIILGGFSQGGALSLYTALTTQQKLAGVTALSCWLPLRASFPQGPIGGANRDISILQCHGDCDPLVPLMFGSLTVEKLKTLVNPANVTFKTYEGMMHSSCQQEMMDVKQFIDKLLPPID
Fam108B counter = mouse Fam108B serine hydrolase inhibitors, primary screen, counter-screen for RBBP9 inhibitor project, biochemical, fluorescence polarization; recombinant Fam108B, FP-Rh probe fluorescence polarization; AID 1947, 2009; inhibition, % at 9.51 µM; 0.33% of 300,000 active;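 active = inhibition above the screen mean inhibition plus 3 SD, computed separately per campaign, cut at about 18% in these data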;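 note: inhibitors lower polarization as less probe binds the enzyme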
Active calls of the source: *; . = no result shown.

SMILES	LYPLA2 inh	PME-1 inh	GSTO1 counter	PAD4 FP inh	LYPLA1 counter	Fam108B counter
CCCCC(=O)c1ccc(O)cc1	4.6	-1.1	-3.2	0.5	0.1	4.2
Cc1ccc(C(=O)NC(=S)NCc2ccccc2)cc1Br	-5.1	-15.7	9.3	-1.6	-2.4	-3.5
CCCCN(CCCC)CCNC(=O)c1cn(CC)c2ccc(S(=O)(=O)N(C)C3CCCCC3)cc2c1=O	4.8	82.5*	1.8	0.6	-0.6	1.0
O=C(/C(=N/N=C/c1ccc(O)c(O)c1)c1ccccc1)c1ccccc1	-19.9	30.1*	1.6	-2.0	-17.7	22.0*
CCOC(=O)CC1C(=O)NCCN1C(=O)c1c(Cl)cccc1Cl (centres undefined)	1.4	4.3	-1.7	-0.7	-2.7	5.2
O=C(Nc1ccc(Nc2ccncc2)cc1)c1ccc([N+](=O)[O-])cc1	7.5	3.7	5.7	-1.8	2.1	3.1
O=c1[nH]n2c(=O)c3c([nH]c2c1N=Nc1cccc(Cl)c1)CCCC3	-0.7	58.1*	10.0	-2.6	11.9	9.0
COc1ccc(-c2nnc(-c3ccc(N)cc3)o2)cc1	-1.4	6.7	1.4	-1.7	-1.6	7.8
COc1ccc(N2C(=O)N3[C@@H]4c5ccccc5OC[C@@H]4[C@@H](c4ccccc4)[C@@]3(C)C2=O)cc1	.	.	.	3.2	.	.
CCCCN1CC(=O)N2[C@H]3c4cc(Cl)ccc4OC[C@@H]3[C@H](c3ccccc3)[C@]2(C)C1=O	8.8	11.6	.	-2.5	2.2	.
CC1(C(=O)Nc2ccc(S(=O)(=O)Nc3ncccn3)cc2)CCCC1	.	.	.	-1.0	.	.
CCC(CC)C1C(C#N)=C(N)Oc2cc(C)oc(=O)c21 (centres undefined)	-5.3	-1.9	-1.8	-4.6	-3.1	3.6
CN(c1ccccc1)S(=O)(=O)c1ccc(NC(=O)c2ccccc2)cc1	-3.8	-17.2	-5.0	-8.0	-8.2	-6.2
CN(C(=O)COC(=O)c1cc(S(=O)(=O)N2CCOCC2)c(Cl)cc1Cl)C1CCS(=O)(=O)C1 (centres undefined)	-3.8	-4.4	54.4*	5.5	-1.9	-0.5
Cc1nc(SCc2nc3cc(Cl)c(F)cc3[nH]2)c2oc3ccccc3c2n1	.	.	.	3.9	.	.
Cc1c(C(=O)O)cccc1-c1ccc(/C=C2\SC(=O)NC2=O)o1	-2.7	-6.5	35.3*	-4.3	-2.8	-2.5
CC1=C(CC(=O)c2ccccc2)C(=O)c2ccccc2C1=O	6.6	6.6	50.9*	4.0	0.5	4.1
Cc1cccc(C(=O)OCC(=O)NCCNC(=O)COC(=O)c2cccc(C)c2C)c1C	4.3	-0.1	7.8	-3.7	1.5	0.5
O=C(NCCCO)Nc1ccc2nc(-c3ccco3)c(-c3ccco3)nc2c1	3.7	9.3	65.6*	7.3	-8.4	52.3*
CCOC(=O)c1sc(/N=C/c2c(O)ccc3ccccc23)cc1C	3.3	2.7	38.8*	1.4	-1.2	0.3
COc1cccc(C(=O)/C=C/Nc2ccc(S(=O)(=O)Nc3ccc(C(C)=O)cc3)cc2)c1	-14.8	-1.7	-9.3	7.8	-16.9	0.1
Cc1ccc2c(=O)n3c(nc2c1)C(Cc1ccc(O)cc1)NC(=O)c1ccc(Cl)cc1-3 (centres undefined)	.	.	.	-1.1	.	.
CN(C(=O)c1ccc(NC(=O)Cc2ccc(NC(=O)C3CCN(C(=O)C4CCCCC4)CC3)cc2)cc1)C1CC1	7.8	0.9	.	-1.1	3.0	.
COc1cc(/C=N\Nc2nc3ccccc3o2)cc(OC)c1OC	2.3	28.8*	6.1	-4.8	-1.0	-0.3
CC1CN(S(=O)(=O)c2cc(C(=O)N3CCCCC3C)ccc2Cl)CC(C)O1 (centres undefined)	.	.	.	1.4	.	.
SMILES	LYPLA2 inh	PME-1 inh	GSTO1 counter	PAD4 FP inh	LYPLA1 counter	Fam108B counter
COc1cccc(/C=c2\s/c(=C/C(=O)c3ccc(C)cc3)[nH]c2=O)c1OC	-2.9	-3.9	-5.9	-3.8	-1.3	-20.0
N#C/C(=C(/O)c1ccco1)c1nc2ccccc2s1	-2.3	-1.9	-25.6	-4.7	3.0	5.2
CCc1ccc(NC(=O)C2CCCN2S(=O)(=O)c2ccc3c(c2)n(C)c(=O)c(=O)n3C)cc1 (centres undefined)	3.4	0.1	12.1	3.1	3.5	1.3
CCCCN(CC)CCCNC(=O)c1cn(C)c2ccc(S(=O)(=O)N(C)C3CCCCC3)cc2c1=O	6.6	40.2*	-6.3	-3.9	1.0	4.0
CCOc1ccc(NC(=O)CCC(=O)NNC(=O)c2cccc([N+](=O)[O-])c2)cc1	.	.	.	-5.7	.	.
Cc1ccc2cc(C#N)c(SCc3nnc(-c4ccccc4[N+](=O)[O-])o3)nc2c1	-8.0	34.7*	2.9	1.7	-5.3	3.8
NC(=O)c1ccc(NC(=O)CSc2nnc(-c3ccncc3)n2Cc2ccco2)cc1	3.6	-0.8	-2.7	3.6	-0.8	-2.5
O=C(NC1CCCCC1)C(c1ccc(O)c(O)c1)N(C(=O)Cn1nnc2ccccc21)c1cccc(O)c1 (centres undefined)	5.6	-0.2	36.3*	-1.3	-1.1	0.3
CC(C)(C)c1ccc(COn2c(=O)c(-c3ccco3)[n+]([O-])c3ccccc32)cc1	2.4	-3.5	42.9*	-3.1	-2.5	-6.5
COc1cc(/C=N/NC(=O)c2cc(C34CC5CC(CC(C5)C3)C4)[nH]n2)ccc1O	-12.6	15.2	4.1	0.3	-11.1	21.1*
CCOC(=O)N1CCC2(CC1)C(C#N)=C(N)Oc1n[nH]c(CSc3ccc(C)cc3)c12	-3.4	7.7	35.5*	-2.8	0.7	2.0
CCOC(=O)CN(C(=O)COc1nc(-c2ccccc2)cc(C)c1C#N)c1ccccc1	0.2	-5.3	5.0	-0.5	0.8	-4.8
COc1ccc(OC)c(NC(=O)COC(=O)[C@H](Cc2ccccc2)NC(=O)c2ccco2)c1	.	.	.	-2.0	.	.
C=CCN(CC=C)C(=S)Nc1ccc2nsnc2c1	0.6	1.6	42.0*	-12.5	2.1	3.9
COCCN(C(=O)CCl)C(C(=O)NC1CCCCC1)c1ccccc1C (centres undefined)	11.6	-4.2	99.4*	2.5	6.3	-3.9
COc1cc(/C=C2\S/C(=N/S(=O)(=O)Cc3ccccc3)NC2=O)c([N+](=O)[O-])cc1OC	6.7	-2.7	7.1	-9.3	0.3	3.7
CCc1ccc2nc(SCC(=O)N3CC(=O)Nc4ccccc43)c(C#N)cc2c1	1.3	34.1*	-1.9	-26.8	-0.8	-4.7
O=C(CCl)Nc1ccccc1C(=O)NCc1ccccc1	-2.3	-3.9	85.9*	-0.8	-1.1	-3.2
Cn1c(CSCc2ccc(Cl)cc2)n[nH]c1=S	-2.0	-0.3	-0.2	-7.3	-0.2	-2.4
CCOC(=O)C1CCN(c2nc3ccccc3nc2C(C#N)C(=O)OC(C)COC)CC1 (centres undefined)	-2.0	-5.0	-0.4	2.2	-1.2	5.2
Fc1cccc2sc(Nc3nnc(-c4ccccc4)o3)nc12	4.3	27.5*	-28.4	5.1	0.4	13.7
Cc1ccc(NC(=O)C(=O)Nc2ccc(C)cn2)nc1	-0.3	1.3	3.4	-1.4	0.8	-2.9
